A selection: hits, their analogues and other compounds. The true share with any hit is near 3.8%.
PrPC surface inh = reduces human prion protein on the cell surface; P04156; cell surface PrPC, TR-FRET read-out; 370,000 compounds, 0.43% hits; inhibition, % at 13.8 µM; in the data active = inhibition above about 24%; note: 0% = median of the test wells and 100% = reference compound wells
Mtb hypoxia rep = inhibitors of hypoxia-regulated fluorescent reporter in Mycobacterium tuberculosis | M. tuberculosis hypoxia-regulated fluorescent reporter, fluorescence | fluorescence inhibition, % (test concentration not listed) | 300,000 compounds, 0.1% hits; in the data active = fluorescence inhibition mostly above about 23%, no sharp cut-off; inactive = mostly below about 17%
PrP 5UTR inh = inhibition of PrP 5' UTR reporter expression | cell-based PrP 5' UTR mRNA reporter, plate reader | 340,000 compounds, 0.35% hits | AID 488862 | inhibition, % (concentration not given with the values); in the data active = inhibition above about 52%; note: 0 = median of the neutral control wells
Mtb FBA inh = inhibits M. tuberculosis FBA enzyme; P9WQA3; purified M. tuberculosis FBA, fluorescence read-out; inhibition, % at 1 µM; 360,000 compounds, 2.3% hits; AID 588726; in the data active = inhibition above about 27%;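 note: 0% = vehicle and 100% = reference inhibitor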
Target sequence (P9WQA3 whole entry, looked up): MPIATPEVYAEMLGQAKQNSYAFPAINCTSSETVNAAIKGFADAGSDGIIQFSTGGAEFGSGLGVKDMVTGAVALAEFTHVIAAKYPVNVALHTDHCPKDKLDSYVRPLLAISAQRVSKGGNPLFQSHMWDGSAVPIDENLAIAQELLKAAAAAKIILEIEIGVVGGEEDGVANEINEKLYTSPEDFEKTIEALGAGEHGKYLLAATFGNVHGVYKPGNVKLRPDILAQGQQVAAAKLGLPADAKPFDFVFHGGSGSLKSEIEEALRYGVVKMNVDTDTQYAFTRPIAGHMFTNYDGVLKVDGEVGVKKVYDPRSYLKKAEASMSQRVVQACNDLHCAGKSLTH
GDH-TPI inh = counter-screen for M. tuberculosis FBA inhibitors: GDH-TPI coupled enzymes; AID 588335; inhibition, % at 4.8 µM; GDH-TPI coupled enzyme counterscreen, NADH absorbance; 360,000 compounds, 1.2% hits; in the data active = inhibition above about 30%;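 note: 0% = DMSO wells and 100% = wells lacking the enzyme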
Y pestis TopoI = Y. pestis Topo-I inhibition via cleavage products; Y. pestis Topo-I cleavage product accumulation, plate reader; activity, % at 10 µM; 360,000 compounds, 0.064% hits; AID 504884; in the data active = activity above about 50%, passing the limit was not always enough
The depositor's hits bear a star.

Screening Cc1ccc(NC(=O)CN(C)C(=O)c2cc(-c3ccco3)nc3ccccc23)cc1 returned PrPC surface inh 3, Mtb hypoxia rep -16, PrP 5UTR inh -10, Mtb FBA inh 19, GDH-TPI inh 11 and Y pestis TopoI 5.
Screening COc1ccc(C2C3C(=O)N(C(C)(C)C)C(=O)C3[C@]3(Cc4ccccc4)C(=O)N(c4ccc(OC)cc4)C(=O)N23)cc1 (stereo partly specified) returned Mtb hypoxia rep 13.
Screening COc1cc(/C=N/NC(=O)C(=O)NCc2ccco2)ccc1O returned PrPC surface inh 0, PrP 5UTR inh -21, Mtb FBA inh -2, GDH-TPI inh 32* and Y pestis TopoI -4.
O=C(O)c1ccc(/C=N/NC(=O)c2cc3c(ccc4ccccc43)o2)cc1 was read as PrPC surface inh 6, PrP 5UTR inh -16, Mtb FBA inh -2, GDH-TPI inh 57* and Y pestis TopoI 2.
For CC(=NN1CCN(c2ccccc2)CC1)c1cccs1 the results were Mtb hypoxia rep -4.
`O=C(Nc1ccc(-c2nc3ccccc3o2)c(O)c1)c1cc(-n2cnnc2)ccc1Cl` gave PrPC surface inh 4, Mtb hypoxia rep -6, PrP 5UTR inh 1, Mtb FBA inh 13, GDH-TPI inh 43* and Y pestis TopoI 14.
Screening COC(=O)C1=C(c2ccc(Cl)c(C(F)(F)F)c2)CC2CCC1N2C(=O)NC(C)C (stereo unspecified) returned Mtb hypoxia rep 6.
Screening CCOc1ccc(C=NNC(=O)NC23CC4CC(CC(C4)C2)C3)cc1O returned Mtb hypoxia rep 13.
For O=C(O)c1cccc(-n2c(/C=C/c3ccccc3)nc3ccccc3c2=O)c1 the results were PrPC surface inh 6, Mtb hypoxia rep -3, PrP 5UTR inh -6, Mtb FBA inh 1, GDH-TPI inh 32* and Y pestis TopoI -7.
CCn1cc(/C=C(\NC(=O)c2ccc(OC)cc2)C(=O)NCCCn2ccnc2)c2ccccc21 was read as PrPC surface inh -6, Mtb FBA inh -5, GDH-TPI inh 37* and Y pestis TopoI 8.
Screening CSc1ccccc1NC(=O)COC(=O)c1ccccc1Cc1ccccc1 returned PrPC surface inh -1, Mtb hypoxia rep 4, PrP 5UTR inh -26, Mtb FBA inh 0, GDH-TPI inh 7 and Y pestis TopoI 62*.
COc1ccc(/C=N/NC(=O)c2ccc3c(c2)OCO3)cc1 was read as PrPC surface inh 7, PrP 5UTR inh -13, Mtb FBA inh -6, GDH-TPI inh 20 and Y pestis TopoI -6.
For CN1N=C(C(=O)N=c2sc3ccccc3n2C)CCC1=O the results were PrPC surface inh -4, PrP 5UTR inh -20, Mtb FBA inh 1, GDH-TPI inh 49* and Y pestis TopoI 1.
For COc1ccc(-c2nc(-c3ccccc3)nc(N3CCN(C)CC3)c2C#N)cc1 the results were PrPC surface inh 6, Mtb hypoxia rep 2, PrP 5UTR inh -8, Mtb FBA inh 38*, GDH-TPI inh 9 and Y pestis TopoI -10.
Screening COc1ccc(NC(=O)/C(Cl)=C(/Cl)S(=O)(=O)Cc2ccccc2)cn1 returned PrPC surface inh 94*, PrP 5UTR inh 7, Mtb FBA inh 0, GDH-TPI inh -1 and Y pestis TopoI 4.
Cc1cccn2c(=O)c3cc(C(=O)NCC4CCCO4)c(=N)n(Cc4cccnc4)c3nc12 (stereo unspecified) was read as PrPC surface inh -34, Mtb hypoxia rep -3, PrP 5UTR inh 10, Mtb FBA inh active, GDH-TPI inh 13 and Y pestis TopoI 1.
Screening CN(C)/C=C1/N=C(c2ccccc2)OC1=O returned PrPC surface inh -4, PrP 5UTR inh -6, Mtb FBA inh 0, GDH-TPI inh 52* and Y pestis TopoI -5.
Screening Cc1c(C(=O)NCc2cccnc2)sc2nc(-c3ccc(F)cc3)cn12 returned PrPC surface inh 12, Mtb hypoxia rep 5, PrP 5UTR inh -24, Mtb FBA inh 5, GDH-TPI inh 7 and Y pestis TopoI -2.
`CCN(CC)c1ccc(N=Cc2ccc(N(CC)CC)cc2O)cc1` gave PrPC surface inh -2, PrP 5UTR inh -6, Mtb FBA inh -5, GDH-TPI inh 14 and Y pestis TopoI -16.

Screening data (PubChem BioAssay)
